# NIH3T3 tox: Cytotoxic Profiling in NIH 3T3 Cell Line of Diverse Libraries Using Quantitative High-Throughput Screening; NIH 3T3 viability, CellTiter-Glo ATP luminescence, 48-72 h; Potency, µM (highest dose often 96.7 µM), without a hit: top-dose activity change, negative = cytotoxicity, actives largely listed as inhibitors; 4.3% of 94,000 active; also: potency is read from the fitted curve at half-maximal effect; nearly all actives have a fitted effect of over 55% in size
#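 ATP-dependent luminescence (CellTiter-Glo) served as the viability signal for NIH 3T3 cells treated with compound for 48 or 72 hr at 37 °C.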
# SNCA viab count: GF-AFC viability counterscreen for inhibitors of alpha-synuclein gene (SNCA) expression; Potency, µM (titrated, usually from 57.1 µM), for the others: top-dose activity change, negative = cytotoxicity, actives largely listed as cytotoxic; 0.12% of 150,000 active; HEK-293-SNCA-luc viability, GF-AFC fluorescence, 24 h;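 also: potency is read from the fitted curve at half-maximal effect; 0% = DMSO-treated cells and -100% = medium-only wells without cells; nearly all actives have a fitted effect of over 30% in size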
#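 Cytotoxicity counterscreen: after 24 h compound treatment of genome-edited SNCA-luciferase HEK-293 cells, live-cell protease substrate GF-AFC read by fluorescence after 30 min; activity scaled between DMSO (0%) and medium-only (-100%), curves Hill-fitted.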
# HEK293 tox: Cytotoxic Profiling in HEK 293 Cell Line of Diverse Libraries Using Quantitative High-Throughput Screening; HEK 293 viability, ATP luminescence (CellTiter-Glo), 48-72 h; Potency, µM (highest dose often 115 µM), without a hit: at the top dose activity change, negative = cytotoxicity, most hits filed as inhibitors; 6.6% of 94,000 active; AID 1345083, 2018; also: potency is read from the fitted curve at half-maximal effect; nearly all actives have a fitted effect of over 60% in size
#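 Viability of HEK 293 cells, plated at 250 cells/well, was judged by cellular ATP after compound treatment for 48 or 72 hr. Luminescence was imaged 10 min after CellTiter-Glo addition at room temperature.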
# IP6K1 inhibitor: Primary qHTS assay for small molecule inhibitors of Inositol hexaphosphate kinase 1 (IP6K1); IP6K1 kinase, ADP-Glo luminescence, 2 h; active compounds read low; activity change, % (series mostly up to about 58 µM); 0.81% of 140,000 active; in the data active = activity change below about -25%
#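 ADP-Glo luminescence measures ADP made by human IP6K1 during a 2 h RT reaction with ATP/IP6 (mix at 1.3 mM/130 uM); top library doses 57.5 and 19.1 uM final.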
# Luciferase inh: Firefly luciferase inhibition profiling of diverse chemical library using quantitative high-throughput screening; Luciferin 4-monooxygenase (Photinus pyralis), P08659; purified P. pyralis luciferase, luminescence, biochemical; Potency, µM (top dose mostly 115 µM), usual class: inhibitors; 2.5% of 76,000 active; also: potency is read from the fitted curve at half-maximal effect; nearly all actives have a fitted effect of over 65% in size
# Target sequence (P08659 whole entry, looked up): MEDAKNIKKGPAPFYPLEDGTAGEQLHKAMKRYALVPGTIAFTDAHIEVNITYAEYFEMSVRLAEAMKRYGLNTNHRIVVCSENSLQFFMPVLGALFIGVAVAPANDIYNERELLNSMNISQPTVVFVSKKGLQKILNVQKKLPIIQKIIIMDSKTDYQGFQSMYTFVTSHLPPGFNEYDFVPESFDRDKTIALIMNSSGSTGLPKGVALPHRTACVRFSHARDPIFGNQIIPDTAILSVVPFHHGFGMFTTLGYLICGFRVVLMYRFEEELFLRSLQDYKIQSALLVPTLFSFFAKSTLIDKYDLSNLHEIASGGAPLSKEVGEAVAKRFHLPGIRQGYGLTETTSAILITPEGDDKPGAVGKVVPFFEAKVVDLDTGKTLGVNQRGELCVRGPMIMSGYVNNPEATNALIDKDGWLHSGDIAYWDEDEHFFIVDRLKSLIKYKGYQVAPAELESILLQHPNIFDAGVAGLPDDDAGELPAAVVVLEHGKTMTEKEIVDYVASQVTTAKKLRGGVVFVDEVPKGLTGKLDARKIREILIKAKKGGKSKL
#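 Luminescence read by CCD imager after adding enzyme (10nM final) to wells holding compound, titrated in qHTS. Substrates 10uM each D-luciferin and ATP; buffer 50mM Tris acetate pH 7.5, 10mM Mg acetate, Tween-20, BSA.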
# SNCA expr inh: Primary qHTS assay for inhibitors of alpha-synuclein gene (SNCA) expression. HEK-293 SNCA-luciferase knock-in, luminescence, 24 h. Potency, µM (top dose mostly 57.2 µM), inactives show at the top dose activity change, negative = inhibition, actives largely listed as inhibitors. 0.17% of 140,000 active. AID 1671194, 2021;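 also: potency is read from the fitted curve at half-maximal effect; plate controls were DMSO cells for no effect and cell-free wells for full effect; nearly all actives have a fitted effect of over 45% in size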
# An asterisk follows results filed as active; i = inactive; ? = inconclusive; · = not tested or not shown; [ ] = dose if it differs, or a comment. Hits are enriched below; roughly 7.3% of the tested compounds scored in any of these assays. Unless noted, calls follow the shape of the dose curve; as a rule, active = well fitted curve in the direction sought with a large enough effect; inconclusive = small, poorly fitted or top-dose-only effect, or another doubt; inactive = no such curve, though single readings can be large; an effect the other way counts as inactive or inconclusive. Unless noted, % is scaled to controls: 0 for no effect and ±100 for the full control effect.
SMILES,NIH3T3 tox,SNCA viab count,HEK293 tox,IP6K1 inhibitor,Luciferase inh,SNCA expr inh
N#Cc1ccc(CN2CCC3(CC2)CC(c2cccc(C(F)(F)F)c2)=NO3)cc1,28.2µM*,-15.9%,31.6µM*,-6.1,i,14.9%
O=C(c1ccccc1F)N1CCC2(CC1)C(=NC1CCCC1)NC(=O)N2c1cccnc1,35.5µM*,-3.6%,i,4.1,·,-10.7%
Cc1ccc(CN2CCc3oc(C)c(C(=O)NCCCN4CCN(C)CC4)c3C2)cc1,?,?,?,-6.6,i,18.0%
O=C(Nc1ccncc1)c1ccnc(-c2nnc3ccc(N4CCOCC4)nn23)c1,89.1µM*,-10.3%[87.6 µM],-5.8%[172 µM],-11.6,i,-15.1%[87.6 µM]
COc1ccc(F)cc1-c1ccc(CN2CCC(NC(=O)c3ccccc3C)C2)cc1 (configuration not stated),?,·,?,10.8,·,·
Cc1ccc(C)c(CNC(=O)CCc2conc2-c2ccc(F)cc2)c1,?,10.2%,?,7.4,i,-17.1%
COc1ccc(CC(=O)NC2CCCN(c3ccc4nnc(C)n4n3)C2)cc1 (configuration not stated),-15.0%,·,4.5%,-7.9,·,·
N#Cc1ccc(CN2CCC3(CC2)CC(c2cccnc2)=NO3)cc1,-20.1%[138 µM],-14.2%[87.6 µM],79.4µM*,10.6,i,-16.1%[87.6 µM]
COc1ccc(-c2nc(C3CC3)nc3c2CCN(C(=O)c2ccccc2)CC3)cc1,?,-14.9%,?,3.8,·,-1.5%
Cc1nc2c(c(-c3ccc(O)cc3)n1)CN(Cc1ccc(OC(F)(F)F)cc1)CCC2,?,-2.0%,35.5µM*,-1.7,i,-23.4%
CN(C)CCNC(=O)Cc1ccc(NC(=O)N2CCCCc3ccccc32)cc1,·,-0.2%,·,9.9,·,46.1%
COc1ccc(C(=O)NC2CCN(c3nccc(Nc4ccccc4F)n3)CC2)cc1,-36.1%,-19.4%[12.5 µM],?,5.0,·,-0.5%
COCC(=O)N1CCCC(C(=O)N2CCCC2c2nc3ccncc3[nH]2)C1 (configuration not stated),i,6.2%,3.8%,-4.7,·,9.9%
COc1ccc(-c2noc(CC3CCN(C(=O)Cc4ccccc4OC)CC3)n2)cc1,?,-10.1%,?,-2.0,i,-27.4%
Cc1ccc(-n2nc(C)c([C@@H]3C=C[C@@H](NC(=O)NC4CCCCC4)C3)c2C)cc1Cl,?,-13.0%[87.6 µM],?,0.9,8.91µM*,31.0%[87.6 µM]
O=C(NCCc1ccccc1)c1cnc2c(c1)N(C(=O)Cc1cccc(C(F)(F)F)c1)CCC2,?,-8.1%,?,16.8,i,12.4%
CN(Cc1ccc(-c2ccccc2)cc1)Cc1cccnc1,?,-2.9%[87.6 µM],?,-1.9,50.1µM*,20.6%[87.6 µM]
CCNc1ncnc2sc3c(c12)CCN(Cc1ccc[nH]1)C3,39.8µM*,-21.3%,?,-3.0,i,?
COc1ccc(CN2C(=O)[C@@H]3C[C@@H](O)CN3C3(CN(C4CCN(C(C)=O)CC4)C3)C2=O)cc1,3.1%,3.9%,3.8%,-8.6,i,-9.5%
COc1ccc(Nc2ccnc(N3CCC(N[S+](=O)([O-])c4cccc(C(F)(F)F)c4)CC3)n2)cc1,17.8µM*,?,22.4µM*,9.5,·,?
Cc1ccc(-c2ccccc2CN2CCC(C(=O)NC3CCCC3)CC2)cc1Cl,-14.9%,·,-14.8%,1.3,·,·
Oc1ccccc1CNC1(Cc2cc(-c3ccccc3)on2)COC1,?,1.7%[87.6 µM],-21.4%[172 µM],5.7,i,-4.8%[87.6 µM]
CN(C)C[C@@H]1CN(Cc2ccccc2)C[C@H]1N,?,-10.2%,?,-10.7,i,7.7%
Cc1ccc(CN2Cc3[nH]cnc3C[C@H]2c2nc(C(C)C)no2)cc1,?,-1.3%[87.6 µM],?,2.2,i,-9.6%[87.6 µM]
Cn1ncc2c(C(=O)NCc3ccc(Cl)cc3)cc(-c3ccccc3C(F)(F)F)nc21,?,·,31.6µM*,15.7,·,·
SMILES,NIH3T3 tox,SNCA viab count,HEK293 tox,IP6K1 inhibitor,Luciferase inh,SNCA expr inh
CN(Cc1ccc(F)cc1)c1ccc2ncc(Nc3ccc(CCO)cc3)n2n1,22.4µM*,-16.2%[87.6 µM],?,2.5,i,-29.1%[87.6 µM]
COc1ccc(C2Cn3cnc(-c4nc(-c5cccs5)no4)c3CO2)cc1 (configuration not stated),?,5.2%,?,-4.6,25.1µM*,100.7%
Cc1cncc(C(=O)N2C[C@H]3OC(=O)N(CCc4cccc(Cl)c4)[C@H]3C2)c1,i,-1.6%,i,-7.6,i,-9.4%
CSc1cccc(NC(=O)Cn2cccc2-c2nc(-c3ccc4c(c3)OCO4)no2)c1,i,6.5%,5.5%,13.7,i,0.3%
O=C(NC1CCN(c2cc(-c3ccc(Cl)cc3)[nH]n2)C1)c1ccccc1Br (configuration not stated),35.5µM*,0.6%,28.2µM*,15.1,i,-14.4%
O=C1NC(=NC2CCCC2)C2(CCCN(Cc3ccsc3)C2)N1c1cccnc1 (configuration not stated),28.2µM*,1.1%,2.6%,-8.8,·,-4.0%
Cc1noc(C)c1CN1C[C@H]2[C@H](C1)[S+](=O)([O-])C(C)(C)C(=O)N2CCOc1ccccc1,39.8µM*,2.3%,-17.1%,20.5,i,20.7%
Cc1nc2c(c(-c3ccc(O)cc3)n1)CN(Cc1ccccc1)CCC2,?,5.9%,?,-4.5,i,-15.6%
O=C(NCC1CC1)c1cccc(OC2CN(Cc3ccc(F)cc3Cl)C2)c1,39.8µM*,?,?,-14.6,i,?
O=C(c1ccc2c(c1)N(C(=O)c1ccccc1)CC2)N1CCN(c2cccc(Cl)c2)CC1,?,?,31.6µM*,-3.8,i,?
OCC1CN(C2CCC2)CC12CCN(Cc1ccc(F)cc1)CC2 (configuration not stated),?,-4.1%[12.5 µM],44.7µM*,5.7,i,-24.9%
Cc1ncsc1CN1CCC2(CC1)NCCc1c2[nH]c2ccccc12,?,3.9%[12.5 µM],-6.4%,5.7,i,39.1%
CCN1CCN(C(=O)c2nc3sccn3c2-c2cccc(OC)c2)CC1,-5.9%,-4.1%,i,3.5,·,-16.1%
